{"source": "paper PMC7862700", "about": "“An all-to-all approach to the identification of sequence-specific readers for epigenetic DNA modifications on cytosine”", "test_in_all_cases": "DAPPL (digital affinity profiling via proximity ligation, sequencing); 10 mM Tris-HCl pH 7.5, 50 mM NaCl, 1 mM DTT, 4% glycerol, room temperature, 30 min; GST-TFs on glutathione beads, 16-mer random dsDNA library, 0.1% formaldehyde crosslink after washing; high values mean tight binding", "key": {"FLI1": {"target": "T1, FLI1 (Homo sapiens, UniProt Q01543 1-452)", "T1 sequence": "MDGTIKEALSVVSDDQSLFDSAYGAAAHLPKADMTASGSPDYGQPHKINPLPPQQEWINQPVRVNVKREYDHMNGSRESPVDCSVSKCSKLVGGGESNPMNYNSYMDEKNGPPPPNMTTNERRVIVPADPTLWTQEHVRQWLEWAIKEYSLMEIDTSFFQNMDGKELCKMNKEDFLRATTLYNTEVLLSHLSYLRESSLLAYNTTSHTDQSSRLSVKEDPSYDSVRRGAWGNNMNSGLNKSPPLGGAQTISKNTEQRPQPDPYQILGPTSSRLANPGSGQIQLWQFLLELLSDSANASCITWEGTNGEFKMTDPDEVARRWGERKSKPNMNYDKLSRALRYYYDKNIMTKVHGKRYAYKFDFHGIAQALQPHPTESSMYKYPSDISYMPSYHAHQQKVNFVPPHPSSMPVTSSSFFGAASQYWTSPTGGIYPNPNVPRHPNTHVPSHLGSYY", "conditions": "protein: recombinant; tags: N-terminal GST; dsDNA, one strand shown", "in_short": "(§1)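 Human transcription factors were made in yeast as GST fusions, captured on glutathione beads and barcoded with DNA. With a tag-only sample included, the pool was incubated with 200 nmole of a random double-stranded 16-mer DNA library in Tris/NaCl/DTT/glycerol buffer at room temperature for 30 min, then crosslinked with 0.1% formaldehyde after washing, ligated by proximity, amplified and sequenced. For binding signal, each hexamer's read frequency for a factor is divided by its frequency for the tag-only sample.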"}, "ELK1": {"target": "T2, ELK1 (Homo sapiens, UniProt P19419 1-428)", "T2 sequence": "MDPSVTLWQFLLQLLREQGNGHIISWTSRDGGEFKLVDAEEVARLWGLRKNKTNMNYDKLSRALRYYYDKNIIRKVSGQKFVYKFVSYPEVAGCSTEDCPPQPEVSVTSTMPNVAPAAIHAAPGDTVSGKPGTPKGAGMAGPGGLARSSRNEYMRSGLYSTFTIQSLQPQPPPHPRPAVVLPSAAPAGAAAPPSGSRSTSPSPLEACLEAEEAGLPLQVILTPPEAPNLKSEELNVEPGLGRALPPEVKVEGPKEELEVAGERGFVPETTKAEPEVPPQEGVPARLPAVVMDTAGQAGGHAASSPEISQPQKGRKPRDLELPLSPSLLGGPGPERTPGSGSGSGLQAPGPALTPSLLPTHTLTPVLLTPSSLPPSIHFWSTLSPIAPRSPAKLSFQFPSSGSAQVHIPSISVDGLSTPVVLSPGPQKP", "conditions": "protein: recombinant; tags: N-terminal GST; dsDNA, one strand shown", "in_short": "as §1"}, "GABPA": {"target": "T3, GABPA (Homo sapiens, UniProt Q06546 1-454)", "T3 sequence": "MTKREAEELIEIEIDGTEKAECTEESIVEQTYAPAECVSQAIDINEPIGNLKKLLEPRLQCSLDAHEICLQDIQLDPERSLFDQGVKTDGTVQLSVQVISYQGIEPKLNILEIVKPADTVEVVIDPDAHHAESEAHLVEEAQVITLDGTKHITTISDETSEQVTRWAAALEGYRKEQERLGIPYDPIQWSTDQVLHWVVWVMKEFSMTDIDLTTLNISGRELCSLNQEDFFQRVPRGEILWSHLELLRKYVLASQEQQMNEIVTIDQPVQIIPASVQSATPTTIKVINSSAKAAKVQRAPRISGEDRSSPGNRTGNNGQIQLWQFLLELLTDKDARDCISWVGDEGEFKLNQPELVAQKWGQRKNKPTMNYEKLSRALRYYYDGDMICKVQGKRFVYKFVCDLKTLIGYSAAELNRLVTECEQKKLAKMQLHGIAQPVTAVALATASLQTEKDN", "conditions": "protein: recombinant; tags: N-terminal GST; dsDNA, one strand shown", "in_short": "as §1"}, "ERG": {"target": "T4, ERG (Homo sapiens, UniProt P11308 1-479)", "T4 sequence": "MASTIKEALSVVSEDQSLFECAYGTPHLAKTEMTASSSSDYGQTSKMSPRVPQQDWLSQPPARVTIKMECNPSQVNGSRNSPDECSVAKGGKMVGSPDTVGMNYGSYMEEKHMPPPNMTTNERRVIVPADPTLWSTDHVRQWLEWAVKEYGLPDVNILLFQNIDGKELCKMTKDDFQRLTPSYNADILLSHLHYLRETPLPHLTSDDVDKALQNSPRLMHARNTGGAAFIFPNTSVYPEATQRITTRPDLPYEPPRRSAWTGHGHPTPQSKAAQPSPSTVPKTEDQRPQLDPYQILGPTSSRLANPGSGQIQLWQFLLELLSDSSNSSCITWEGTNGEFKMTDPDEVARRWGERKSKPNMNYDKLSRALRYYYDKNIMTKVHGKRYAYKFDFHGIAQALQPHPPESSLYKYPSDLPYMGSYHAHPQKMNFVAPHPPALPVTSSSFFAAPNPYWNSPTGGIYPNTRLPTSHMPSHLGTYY", "conditions": "protein: recombinant; tags: N-terminal GST; dsDNA, one strand shown", "in_short": "as §1"}, "ELF1": {"target": "ELF1 (Homo sapiens, UniProt P32519 1-619)", "sequence (P32519 whole entry)": "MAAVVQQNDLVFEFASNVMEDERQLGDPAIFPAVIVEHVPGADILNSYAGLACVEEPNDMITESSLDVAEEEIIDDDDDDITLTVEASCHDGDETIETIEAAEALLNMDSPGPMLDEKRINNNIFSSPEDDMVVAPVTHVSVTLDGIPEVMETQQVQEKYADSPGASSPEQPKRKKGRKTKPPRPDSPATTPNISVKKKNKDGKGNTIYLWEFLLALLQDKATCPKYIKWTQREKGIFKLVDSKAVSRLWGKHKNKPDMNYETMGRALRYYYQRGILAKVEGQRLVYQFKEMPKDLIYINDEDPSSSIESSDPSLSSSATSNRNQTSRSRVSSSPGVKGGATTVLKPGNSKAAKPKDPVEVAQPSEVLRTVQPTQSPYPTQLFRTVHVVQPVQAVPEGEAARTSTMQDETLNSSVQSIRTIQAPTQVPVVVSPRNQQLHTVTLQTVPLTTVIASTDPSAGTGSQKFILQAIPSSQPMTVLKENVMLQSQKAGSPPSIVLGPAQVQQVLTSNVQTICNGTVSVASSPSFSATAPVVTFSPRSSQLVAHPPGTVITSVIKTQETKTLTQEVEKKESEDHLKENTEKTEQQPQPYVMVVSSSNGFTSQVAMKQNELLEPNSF", "conditions": "protein: recombinant; tags: N-terminal GST; dsDNA, one strand shown", "in_short": "as §1"}, "EHF": {"target": "T5, EHF (Homo sapiens, UniProt Q9NZC4 1-300)", "T5 sequence": "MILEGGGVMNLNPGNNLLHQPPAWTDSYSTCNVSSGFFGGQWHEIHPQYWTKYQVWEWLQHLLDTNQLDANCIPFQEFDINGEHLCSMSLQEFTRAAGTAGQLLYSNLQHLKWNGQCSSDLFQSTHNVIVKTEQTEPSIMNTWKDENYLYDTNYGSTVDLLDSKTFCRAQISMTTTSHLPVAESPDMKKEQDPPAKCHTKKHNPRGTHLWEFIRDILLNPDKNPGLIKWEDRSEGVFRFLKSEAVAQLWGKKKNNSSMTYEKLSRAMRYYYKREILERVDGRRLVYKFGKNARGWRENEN", "conditions": "protein: recombinant; tags: N-terminal GST; dsDNA, one strand shown", "in_short": "as §1"}, "SPI1": {"target": "SPI1 (Homo sapiens, UniProt P17947 1-270)", "conditions": "protein: recombinant; tags: N-terminal GST; dsDNA, one strand shown", "in_short": "as §1"}, "SPIB": {"target": "SPIB (Homo sapiens, UniProt Q01892 1-262)", "sequence (Q01892 whole entry)": "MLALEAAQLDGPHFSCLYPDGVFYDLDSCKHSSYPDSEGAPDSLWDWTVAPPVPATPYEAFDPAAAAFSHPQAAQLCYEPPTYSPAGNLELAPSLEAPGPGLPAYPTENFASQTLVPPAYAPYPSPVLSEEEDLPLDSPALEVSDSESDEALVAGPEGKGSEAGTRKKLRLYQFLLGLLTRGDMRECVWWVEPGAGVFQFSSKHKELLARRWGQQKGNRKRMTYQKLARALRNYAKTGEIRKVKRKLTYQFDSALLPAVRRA", "conditions": "protein: recombinant; tags: N-terminal GST; dsDNA, one strand shown", "in_short": "as §1"}, "FEV": {"target": "T6, FEV (Homo sapiens, UniProt Q99581 1-238)", "T6 sequence": "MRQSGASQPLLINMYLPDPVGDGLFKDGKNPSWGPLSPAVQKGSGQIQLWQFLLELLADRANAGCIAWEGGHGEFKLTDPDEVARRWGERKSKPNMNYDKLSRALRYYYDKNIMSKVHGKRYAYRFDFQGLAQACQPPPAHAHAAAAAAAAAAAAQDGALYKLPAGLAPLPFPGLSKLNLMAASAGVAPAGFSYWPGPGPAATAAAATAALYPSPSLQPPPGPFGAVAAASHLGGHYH", "conditions": "protein: recombinant; tags: N-terminal GST; dsDNA, one strand shown", "in_short": "as §1"}, "ETV5": {"target": "ETV5 (Homo sapiens, UniProt P41161 1-510)", "sequence (P41161 whole entry)": "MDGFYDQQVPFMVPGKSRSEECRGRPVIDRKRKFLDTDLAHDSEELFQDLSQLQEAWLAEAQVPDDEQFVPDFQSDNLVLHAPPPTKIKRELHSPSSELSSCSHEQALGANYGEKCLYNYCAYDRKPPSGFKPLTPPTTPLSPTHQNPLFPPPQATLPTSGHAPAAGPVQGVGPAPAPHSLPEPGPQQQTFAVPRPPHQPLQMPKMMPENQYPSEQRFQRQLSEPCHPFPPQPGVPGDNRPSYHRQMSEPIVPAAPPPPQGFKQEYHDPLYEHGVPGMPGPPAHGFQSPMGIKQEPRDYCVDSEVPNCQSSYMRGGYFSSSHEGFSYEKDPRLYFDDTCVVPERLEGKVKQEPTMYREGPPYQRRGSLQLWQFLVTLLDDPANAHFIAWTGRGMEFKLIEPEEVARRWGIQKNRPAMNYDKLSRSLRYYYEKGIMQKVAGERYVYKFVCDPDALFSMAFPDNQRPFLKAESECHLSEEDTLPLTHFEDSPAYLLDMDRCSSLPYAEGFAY", "conditions": "protein: recombinant; tags: N-terminal GST; dsDNA, one strand shown", "in_short": "as §1"}, "HSF1": {"target": "HSF1 (Homo sapiens, UniProt Q00613 1-529)", "sequence (Q00613 whole entry)": "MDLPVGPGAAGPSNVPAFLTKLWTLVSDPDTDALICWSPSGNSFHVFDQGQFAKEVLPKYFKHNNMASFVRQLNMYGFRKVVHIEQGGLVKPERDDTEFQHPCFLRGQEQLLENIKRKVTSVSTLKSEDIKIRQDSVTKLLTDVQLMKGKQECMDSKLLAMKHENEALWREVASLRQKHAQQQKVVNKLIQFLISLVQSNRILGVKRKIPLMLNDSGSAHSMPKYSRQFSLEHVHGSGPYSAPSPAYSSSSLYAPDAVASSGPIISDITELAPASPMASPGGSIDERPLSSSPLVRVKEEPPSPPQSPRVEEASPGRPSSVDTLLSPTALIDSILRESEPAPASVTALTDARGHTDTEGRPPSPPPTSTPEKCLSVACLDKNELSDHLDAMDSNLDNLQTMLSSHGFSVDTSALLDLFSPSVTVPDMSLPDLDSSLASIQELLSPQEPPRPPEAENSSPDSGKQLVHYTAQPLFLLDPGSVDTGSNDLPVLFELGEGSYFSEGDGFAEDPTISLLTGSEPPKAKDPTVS", "conditions": "protein: recombinant; tags: N-terminal GST; chain copies: 3; dsDNA, one strand shown", "in_short": "as §1"}, "SPIC": {"target": "T7, SPIC (Homo sapiens, UniProt Q8N5J4 1-248)", "T7 sequence": "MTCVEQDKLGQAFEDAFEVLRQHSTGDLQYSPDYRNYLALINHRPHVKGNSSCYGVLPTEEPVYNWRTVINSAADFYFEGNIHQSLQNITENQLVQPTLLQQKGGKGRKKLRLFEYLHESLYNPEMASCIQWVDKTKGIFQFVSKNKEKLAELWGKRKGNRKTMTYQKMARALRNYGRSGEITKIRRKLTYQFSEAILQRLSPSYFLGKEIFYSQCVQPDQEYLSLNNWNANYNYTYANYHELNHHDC", "conditions": "protein: recombinant; tags: N-terminal GST; dsDNA, one strand shown", "in_short": "as §1"}, "ELF4": {"target": "ELF4 (Homo sapiens, UniProt Q99607 1-663)", "sequence (Q99607 whole entry)": "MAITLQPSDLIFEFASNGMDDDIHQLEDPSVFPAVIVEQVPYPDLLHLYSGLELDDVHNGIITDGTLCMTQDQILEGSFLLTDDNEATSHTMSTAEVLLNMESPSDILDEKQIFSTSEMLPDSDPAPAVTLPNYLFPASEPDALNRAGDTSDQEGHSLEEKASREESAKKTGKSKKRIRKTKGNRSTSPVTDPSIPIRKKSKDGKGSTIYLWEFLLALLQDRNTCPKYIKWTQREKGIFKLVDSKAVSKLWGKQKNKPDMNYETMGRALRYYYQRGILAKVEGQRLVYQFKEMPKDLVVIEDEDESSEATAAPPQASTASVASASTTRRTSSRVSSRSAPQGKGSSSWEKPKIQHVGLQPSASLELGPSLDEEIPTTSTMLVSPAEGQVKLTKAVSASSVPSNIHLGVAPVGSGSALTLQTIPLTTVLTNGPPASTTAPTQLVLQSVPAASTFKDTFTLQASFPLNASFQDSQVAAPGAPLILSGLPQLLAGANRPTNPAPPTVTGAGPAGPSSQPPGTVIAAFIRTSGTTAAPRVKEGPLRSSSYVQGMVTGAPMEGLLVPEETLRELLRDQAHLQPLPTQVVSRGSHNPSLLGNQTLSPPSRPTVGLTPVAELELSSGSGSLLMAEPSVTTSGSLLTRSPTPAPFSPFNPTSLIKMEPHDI", "conditions": "protein: recombinant; tags: N-terminal GST; dsDNA, one strand shown", "in_short": "as §1"}, "ELK4": {"target": "T8, ELK4 (Homo sapiens, UniProt P28324-2 1-405)", "T8 sequence": "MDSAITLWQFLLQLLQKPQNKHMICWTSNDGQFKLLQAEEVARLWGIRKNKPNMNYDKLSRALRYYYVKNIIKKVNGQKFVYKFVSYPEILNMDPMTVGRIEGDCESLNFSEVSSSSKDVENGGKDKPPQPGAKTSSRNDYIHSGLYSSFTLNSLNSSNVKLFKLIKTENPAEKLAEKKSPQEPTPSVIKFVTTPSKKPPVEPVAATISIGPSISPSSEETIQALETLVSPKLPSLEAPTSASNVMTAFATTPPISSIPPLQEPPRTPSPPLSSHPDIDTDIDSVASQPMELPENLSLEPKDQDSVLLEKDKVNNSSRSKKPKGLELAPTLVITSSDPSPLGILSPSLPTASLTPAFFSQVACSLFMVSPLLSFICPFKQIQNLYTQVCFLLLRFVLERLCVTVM", "conditions": "protein: recombinant; tags: N-terminal GST; dsDNA, one strand shown", "in_short": "as §1"}, "ETV2": {"target": "T9, ETV2 (Homo sapiens, UniProt O00321 1-342)", "T9 sequence": "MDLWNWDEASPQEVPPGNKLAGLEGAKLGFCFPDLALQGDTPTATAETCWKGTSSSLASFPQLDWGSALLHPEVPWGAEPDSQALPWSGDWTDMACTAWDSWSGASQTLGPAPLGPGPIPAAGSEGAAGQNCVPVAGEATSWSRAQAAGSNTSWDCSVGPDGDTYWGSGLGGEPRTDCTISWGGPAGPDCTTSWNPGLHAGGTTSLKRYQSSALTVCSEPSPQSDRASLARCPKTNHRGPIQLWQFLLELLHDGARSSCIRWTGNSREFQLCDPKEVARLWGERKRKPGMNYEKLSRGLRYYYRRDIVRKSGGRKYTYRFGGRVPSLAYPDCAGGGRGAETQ", "conditions": "protein: recombinant; tags: N-terminal GST; dsDNA, one strand shown", "in_short": "as §1"}, "ELF3": {"target": "T10, ELF3 (Homo sapiens, UniProt P78545 1-371)", "T10 sequence": "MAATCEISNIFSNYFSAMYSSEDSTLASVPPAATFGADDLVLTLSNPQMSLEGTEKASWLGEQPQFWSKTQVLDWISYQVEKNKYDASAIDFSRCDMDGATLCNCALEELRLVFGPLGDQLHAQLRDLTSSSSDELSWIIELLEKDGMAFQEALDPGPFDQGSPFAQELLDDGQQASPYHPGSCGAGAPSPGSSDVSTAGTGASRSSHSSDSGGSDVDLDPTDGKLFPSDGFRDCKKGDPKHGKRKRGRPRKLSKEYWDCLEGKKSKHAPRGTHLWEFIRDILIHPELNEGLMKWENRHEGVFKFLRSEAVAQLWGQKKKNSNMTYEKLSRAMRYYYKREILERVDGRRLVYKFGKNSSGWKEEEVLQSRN", "conditions": "protein: recombinant; tags: N-terminal GST; dsDNA, one strand shown", "in_short": "as §1"}, "CRX": {"target": "CRX (Homo sapiens, UniProt O43186 1-299)", "sequence (O43186 whole entry)": "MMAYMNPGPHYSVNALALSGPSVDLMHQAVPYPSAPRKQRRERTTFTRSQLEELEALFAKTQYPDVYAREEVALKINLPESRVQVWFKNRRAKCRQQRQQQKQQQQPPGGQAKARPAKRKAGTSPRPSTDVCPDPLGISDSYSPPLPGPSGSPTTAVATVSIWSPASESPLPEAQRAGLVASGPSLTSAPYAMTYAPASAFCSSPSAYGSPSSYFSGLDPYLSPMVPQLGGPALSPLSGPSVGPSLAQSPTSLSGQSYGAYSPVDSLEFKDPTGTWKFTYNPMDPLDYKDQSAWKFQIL", "conditions": "protein: recombinant; tags: N-terminal GST; dsDNA, one strand shown", "in_short": "as §1"}, "ETV1": {"target": "ETV1 (Homo sapiens, UniProt P50549 1-477)", "sequence (P50549 whole entry)": "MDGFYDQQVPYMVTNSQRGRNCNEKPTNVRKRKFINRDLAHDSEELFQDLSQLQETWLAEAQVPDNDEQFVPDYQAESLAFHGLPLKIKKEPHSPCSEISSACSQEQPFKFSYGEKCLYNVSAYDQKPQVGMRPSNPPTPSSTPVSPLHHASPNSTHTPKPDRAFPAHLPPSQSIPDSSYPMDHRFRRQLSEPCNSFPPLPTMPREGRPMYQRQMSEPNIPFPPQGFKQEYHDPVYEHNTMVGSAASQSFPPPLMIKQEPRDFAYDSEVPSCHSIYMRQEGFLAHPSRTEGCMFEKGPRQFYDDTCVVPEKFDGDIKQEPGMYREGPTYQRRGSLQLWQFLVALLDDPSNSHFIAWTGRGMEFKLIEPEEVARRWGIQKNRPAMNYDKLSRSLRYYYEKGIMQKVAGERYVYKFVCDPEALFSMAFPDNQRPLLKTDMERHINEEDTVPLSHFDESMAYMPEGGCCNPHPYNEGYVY", "conditions": "protein: recombinant; tags: N-terminal GST; dsDNA, one strand shown", "in_short": "as §1"}}}
{"sequence": "CGAAAG", "values": [{"measurement": "binding signal", "setting": "FLI1", "value": "1.15 fold enrichment (6-mer frequency, TF over GST control)"}, {"measurement": "binding signal", "setting": "ELK1", "value": "1.13 fold enrichment (6-mer frequency, TF over GST control)"}, {"measurement": "binding signal", "setting": "GABPA", "value": "1.08 fold enrichment (6-mer frequency, TF over GST control)"}, {"measurement": "binding signal", "setting": "ERG", "value": "1.04 fold enrichment (6-mer frequency, TF over GST control)"}, {"measurement": "binding signal", "setting": "ELF1", "value": "1.09 fold enrichment (6-mer frequency, TF over GST control)"}, {"measurement": "binding signal", "setting": "EHF", "value": "1.01 fold enrichment (6-mer frequency, TF over GST control)"}, {"measurement": "binding signal", "setting": "SPI1", "value": "1.16 fold enrichment (6-mer frequency, TF over GST control)"}, {"measurement": "binding signal", "setting": "SPIB", "value": "1.06 fold enrichment (6-mer frequency, TF over GST control)"}, {"measurement": "binding signal", "setting": "FEV", "value": "1.04 fold enrichment (6-mer frequency, TF over GST control)"}, {"measurement": "binding signal", "setting": "ETV5", "value": "1.1 fold enrichment (6-mer frequency, TF over GST control)"}, {"measurement": "binding signal", "setting": "HSF1", "value": "1.81 fold enrichment (6-mer frequency, TF over GST control)"}, {"measurement": "binding signal", "setting": "SPIC", "value": "1.03 fold enrichment (6-mer frequency, TF over GST control)"}, {"measurement": "binding signal", "setting": "ELF4", "value": "1.06 fold enrichment (6-mer frequency, TF over GST control)"}, {"measurement": "binding signal", "setting": "ELK4", "value": "1.09 fold enrichment (6-mer frequency, TF over GST control)"}, {"measurement": "binding signal", "setting": "ETV2", "value": "1.13 fold enrichment (6-mer frequency, TF over GST control)"}, {"measurement": "binding signal", "setting": "ELF3", "value": "1.21 fold enrichment (6-mer frequency, TF over GST control)"}, {"measurement": "binding signal", "setting": "CRX", "value": "1.11 fold enrichment (6-mer frequency, TF over GST control)"}, {"measurement": "binding signal", "setting": "ETV1", "value": "1.01 fold enrichment (6-mer frequency, TF over GST control)"}]}
